From the supplement of paper PMC11732987, “Enantioselective OTUD7B fragment discovery through chemoproteomics screening and high-throughput optimisation” (Communications Chemistry, 2025)

Assays:
Experiment in all cases: log2 ratio of Biotin-Ahx-Ub-VS probe labelling (fragment/DMSO); higher = less target engagement (more negative = stronger competition), active = hit call of the paper (q ≤ 0.05, log2 ratio ≤ -1)
Conditions in all cases: compound concentration: 200 uM; treatment time: 3 h
[1] = target: USP34 (UniProt Q70CQ2)
Sequence of USP34 (Q70CQ2 whole entry, the tested form may be a part): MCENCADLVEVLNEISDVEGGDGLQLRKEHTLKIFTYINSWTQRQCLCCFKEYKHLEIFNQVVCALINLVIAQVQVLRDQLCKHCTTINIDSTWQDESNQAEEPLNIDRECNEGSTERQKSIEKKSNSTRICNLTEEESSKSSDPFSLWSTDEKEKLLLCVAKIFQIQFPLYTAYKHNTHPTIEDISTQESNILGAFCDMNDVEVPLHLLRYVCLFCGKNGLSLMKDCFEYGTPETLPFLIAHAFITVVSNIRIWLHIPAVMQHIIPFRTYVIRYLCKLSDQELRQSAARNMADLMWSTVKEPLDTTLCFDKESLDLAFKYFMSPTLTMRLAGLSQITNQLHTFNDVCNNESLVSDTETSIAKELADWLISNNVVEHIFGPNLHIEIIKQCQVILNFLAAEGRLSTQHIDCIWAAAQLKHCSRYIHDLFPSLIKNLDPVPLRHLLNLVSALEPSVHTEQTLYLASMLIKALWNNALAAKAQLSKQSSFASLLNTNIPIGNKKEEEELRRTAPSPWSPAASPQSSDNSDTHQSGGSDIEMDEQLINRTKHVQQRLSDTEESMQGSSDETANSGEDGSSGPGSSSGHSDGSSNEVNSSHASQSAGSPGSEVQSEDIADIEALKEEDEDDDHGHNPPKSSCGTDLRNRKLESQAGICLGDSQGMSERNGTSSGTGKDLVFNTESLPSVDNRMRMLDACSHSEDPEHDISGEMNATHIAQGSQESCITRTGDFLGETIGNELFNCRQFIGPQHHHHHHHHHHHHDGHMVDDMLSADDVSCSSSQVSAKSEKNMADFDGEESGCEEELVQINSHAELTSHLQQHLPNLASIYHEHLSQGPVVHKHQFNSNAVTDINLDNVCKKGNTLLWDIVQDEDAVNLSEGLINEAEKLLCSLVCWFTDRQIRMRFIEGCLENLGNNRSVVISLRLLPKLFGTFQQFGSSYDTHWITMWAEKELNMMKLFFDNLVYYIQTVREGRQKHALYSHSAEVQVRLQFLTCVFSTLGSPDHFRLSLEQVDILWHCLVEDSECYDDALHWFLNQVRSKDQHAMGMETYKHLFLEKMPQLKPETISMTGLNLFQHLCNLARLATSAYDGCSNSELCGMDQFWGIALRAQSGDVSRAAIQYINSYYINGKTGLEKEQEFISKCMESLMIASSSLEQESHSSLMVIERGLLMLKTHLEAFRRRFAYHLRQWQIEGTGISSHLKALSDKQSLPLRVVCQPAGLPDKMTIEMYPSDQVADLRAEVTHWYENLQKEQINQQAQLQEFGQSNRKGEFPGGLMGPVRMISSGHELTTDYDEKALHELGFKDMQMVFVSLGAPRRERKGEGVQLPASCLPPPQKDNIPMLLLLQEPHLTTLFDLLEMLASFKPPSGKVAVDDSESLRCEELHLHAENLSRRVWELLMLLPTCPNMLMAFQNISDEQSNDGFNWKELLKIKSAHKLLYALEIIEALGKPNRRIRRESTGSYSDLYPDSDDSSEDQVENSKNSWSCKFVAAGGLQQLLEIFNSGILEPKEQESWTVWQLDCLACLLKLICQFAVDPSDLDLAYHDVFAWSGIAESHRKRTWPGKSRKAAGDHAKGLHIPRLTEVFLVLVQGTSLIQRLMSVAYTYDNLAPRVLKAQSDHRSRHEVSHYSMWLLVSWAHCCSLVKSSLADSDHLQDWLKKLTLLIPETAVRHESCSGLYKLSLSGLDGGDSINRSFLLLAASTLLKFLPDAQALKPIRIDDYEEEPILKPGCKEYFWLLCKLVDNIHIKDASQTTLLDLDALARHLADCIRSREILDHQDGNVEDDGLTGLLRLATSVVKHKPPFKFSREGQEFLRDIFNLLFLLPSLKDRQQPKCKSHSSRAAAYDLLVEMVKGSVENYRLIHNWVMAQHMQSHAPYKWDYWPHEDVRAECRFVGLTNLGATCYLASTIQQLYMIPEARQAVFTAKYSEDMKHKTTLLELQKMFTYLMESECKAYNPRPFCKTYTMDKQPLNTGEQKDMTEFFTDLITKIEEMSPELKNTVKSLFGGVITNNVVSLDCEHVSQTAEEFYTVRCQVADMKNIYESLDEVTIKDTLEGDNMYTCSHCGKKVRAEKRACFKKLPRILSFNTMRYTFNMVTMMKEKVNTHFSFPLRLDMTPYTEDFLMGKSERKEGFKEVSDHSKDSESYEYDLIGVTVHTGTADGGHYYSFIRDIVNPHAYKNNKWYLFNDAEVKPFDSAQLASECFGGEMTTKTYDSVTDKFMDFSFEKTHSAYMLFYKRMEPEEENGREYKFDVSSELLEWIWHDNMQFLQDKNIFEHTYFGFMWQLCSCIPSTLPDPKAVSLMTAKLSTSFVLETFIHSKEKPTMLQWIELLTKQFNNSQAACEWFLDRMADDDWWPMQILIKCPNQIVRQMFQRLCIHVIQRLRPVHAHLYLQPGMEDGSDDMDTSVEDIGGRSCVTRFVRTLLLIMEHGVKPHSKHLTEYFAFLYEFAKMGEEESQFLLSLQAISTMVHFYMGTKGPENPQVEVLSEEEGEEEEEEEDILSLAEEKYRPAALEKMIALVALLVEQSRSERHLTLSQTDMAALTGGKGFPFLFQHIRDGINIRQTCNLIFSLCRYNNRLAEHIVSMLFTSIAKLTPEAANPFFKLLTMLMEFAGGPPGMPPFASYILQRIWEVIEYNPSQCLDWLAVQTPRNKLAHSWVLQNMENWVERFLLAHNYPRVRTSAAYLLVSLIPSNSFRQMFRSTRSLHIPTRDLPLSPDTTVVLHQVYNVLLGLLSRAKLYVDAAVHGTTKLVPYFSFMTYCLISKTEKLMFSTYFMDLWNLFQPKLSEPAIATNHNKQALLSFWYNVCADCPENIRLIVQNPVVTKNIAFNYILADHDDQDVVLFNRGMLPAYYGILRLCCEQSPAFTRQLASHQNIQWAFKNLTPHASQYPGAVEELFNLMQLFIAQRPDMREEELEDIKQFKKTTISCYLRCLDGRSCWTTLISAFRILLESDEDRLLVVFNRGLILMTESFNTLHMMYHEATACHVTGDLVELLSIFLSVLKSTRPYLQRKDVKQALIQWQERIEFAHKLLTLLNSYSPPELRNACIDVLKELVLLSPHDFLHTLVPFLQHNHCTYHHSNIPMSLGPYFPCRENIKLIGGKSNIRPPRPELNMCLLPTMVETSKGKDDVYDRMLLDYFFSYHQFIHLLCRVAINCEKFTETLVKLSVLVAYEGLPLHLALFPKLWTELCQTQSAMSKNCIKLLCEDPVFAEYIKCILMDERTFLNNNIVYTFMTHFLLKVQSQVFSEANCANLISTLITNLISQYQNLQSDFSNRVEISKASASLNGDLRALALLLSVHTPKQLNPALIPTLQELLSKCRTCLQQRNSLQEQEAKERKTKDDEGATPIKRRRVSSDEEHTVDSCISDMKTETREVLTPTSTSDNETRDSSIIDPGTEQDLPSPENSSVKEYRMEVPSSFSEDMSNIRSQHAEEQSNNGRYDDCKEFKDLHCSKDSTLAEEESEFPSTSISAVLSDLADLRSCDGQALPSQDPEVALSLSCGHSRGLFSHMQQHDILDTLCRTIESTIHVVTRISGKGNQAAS
Method in brief: (§1)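 Global-median-normalised Spectronaut label-free quantities were compared by unpaired t-test, and values are average log2 ratios of fragment over vehicle. Only proteins with ≥2 unique peptides were used. HEK293T lysate (495 µg per sample) was treated in triplicate with fragment at 200 µM or vehicle for 3 h and then with Biotin-Ahx-Ub-VS at 0.5 µM final for 1 h. Labelled DUBs were then NeutrAvidin-enriched, digested with LysC and trypsin, and run by diaPASEF LC-MS/MS.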

[2] = target: T1, USP36 (UniProt Q9P275)
T1 sequence (whole entry): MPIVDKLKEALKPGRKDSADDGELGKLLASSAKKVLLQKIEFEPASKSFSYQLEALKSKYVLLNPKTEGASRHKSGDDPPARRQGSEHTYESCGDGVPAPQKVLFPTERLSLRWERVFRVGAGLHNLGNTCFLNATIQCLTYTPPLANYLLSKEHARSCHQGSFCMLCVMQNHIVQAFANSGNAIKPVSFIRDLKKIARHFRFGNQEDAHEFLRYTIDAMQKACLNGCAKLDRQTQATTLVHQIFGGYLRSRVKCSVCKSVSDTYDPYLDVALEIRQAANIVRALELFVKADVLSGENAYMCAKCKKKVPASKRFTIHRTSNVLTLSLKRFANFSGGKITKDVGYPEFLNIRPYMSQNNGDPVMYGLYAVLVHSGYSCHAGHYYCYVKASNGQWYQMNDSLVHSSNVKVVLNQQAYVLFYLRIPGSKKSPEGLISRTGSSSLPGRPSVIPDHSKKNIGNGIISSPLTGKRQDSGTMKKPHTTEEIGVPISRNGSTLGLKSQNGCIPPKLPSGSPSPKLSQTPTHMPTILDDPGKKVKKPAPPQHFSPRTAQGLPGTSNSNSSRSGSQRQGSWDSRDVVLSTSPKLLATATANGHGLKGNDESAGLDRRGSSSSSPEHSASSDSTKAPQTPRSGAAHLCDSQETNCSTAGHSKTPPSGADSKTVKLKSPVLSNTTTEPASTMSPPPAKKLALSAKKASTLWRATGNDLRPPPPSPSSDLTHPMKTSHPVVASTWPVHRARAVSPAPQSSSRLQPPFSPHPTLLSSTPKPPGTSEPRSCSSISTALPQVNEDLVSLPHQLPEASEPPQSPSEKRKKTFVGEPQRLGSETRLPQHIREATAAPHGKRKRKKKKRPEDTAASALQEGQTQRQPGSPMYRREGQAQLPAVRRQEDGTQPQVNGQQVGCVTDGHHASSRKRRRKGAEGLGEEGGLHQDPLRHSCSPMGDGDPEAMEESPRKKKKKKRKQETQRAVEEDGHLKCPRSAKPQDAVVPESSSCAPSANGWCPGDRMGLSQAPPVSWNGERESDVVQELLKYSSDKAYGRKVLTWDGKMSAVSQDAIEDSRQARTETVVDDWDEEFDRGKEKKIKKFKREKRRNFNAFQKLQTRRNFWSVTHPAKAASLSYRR
Method in brief: as §1

[3] = target: T2, USP38 (UniProt Q8NB14)
T2 sequence (whole entry): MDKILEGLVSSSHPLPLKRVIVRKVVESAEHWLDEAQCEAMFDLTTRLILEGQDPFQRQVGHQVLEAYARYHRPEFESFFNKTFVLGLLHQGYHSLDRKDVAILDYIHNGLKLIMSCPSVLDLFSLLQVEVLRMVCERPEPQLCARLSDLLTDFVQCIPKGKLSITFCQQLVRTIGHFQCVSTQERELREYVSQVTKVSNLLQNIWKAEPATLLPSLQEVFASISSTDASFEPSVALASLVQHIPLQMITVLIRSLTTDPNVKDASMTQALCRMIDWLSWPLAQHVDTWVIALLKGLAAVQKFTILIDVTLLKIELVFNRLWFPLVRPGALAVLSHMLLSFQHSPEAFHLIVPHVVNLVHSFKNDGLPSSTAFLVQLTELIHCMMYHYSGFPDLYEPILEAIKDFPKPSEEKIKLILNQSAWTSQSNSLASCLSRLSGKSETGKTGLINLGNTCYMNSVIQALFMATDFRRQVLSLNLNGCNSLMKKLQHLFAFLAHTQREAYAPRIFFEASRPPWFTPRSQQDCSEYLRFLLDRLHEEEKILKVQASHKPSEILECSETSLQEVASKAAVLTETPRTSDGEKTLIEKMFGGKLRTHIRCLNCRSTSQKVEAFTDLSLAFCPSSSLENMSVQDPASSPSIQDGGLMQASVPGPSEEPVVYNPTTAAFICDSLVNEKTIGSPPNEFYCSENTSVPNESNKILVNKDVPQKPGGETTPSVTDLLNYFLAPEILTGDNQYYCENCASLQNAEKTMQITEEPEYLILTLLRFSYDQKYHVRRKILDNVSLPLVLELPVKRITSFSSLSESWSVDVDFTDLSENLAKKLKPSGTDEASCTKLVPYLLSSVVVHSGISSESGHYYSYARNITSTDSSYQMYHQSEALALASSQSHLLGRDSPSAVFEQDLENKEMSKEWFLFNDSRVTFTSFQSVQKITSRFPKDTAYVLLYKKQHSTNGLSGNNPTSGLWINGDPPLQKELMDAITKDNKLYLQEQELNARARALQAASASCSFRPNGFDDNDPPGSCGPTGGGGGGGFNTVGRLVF
Method in brief: as §1

[4] = target: T3, USP39 (UniProt Q53GS9)
T3 sequence (whole entry): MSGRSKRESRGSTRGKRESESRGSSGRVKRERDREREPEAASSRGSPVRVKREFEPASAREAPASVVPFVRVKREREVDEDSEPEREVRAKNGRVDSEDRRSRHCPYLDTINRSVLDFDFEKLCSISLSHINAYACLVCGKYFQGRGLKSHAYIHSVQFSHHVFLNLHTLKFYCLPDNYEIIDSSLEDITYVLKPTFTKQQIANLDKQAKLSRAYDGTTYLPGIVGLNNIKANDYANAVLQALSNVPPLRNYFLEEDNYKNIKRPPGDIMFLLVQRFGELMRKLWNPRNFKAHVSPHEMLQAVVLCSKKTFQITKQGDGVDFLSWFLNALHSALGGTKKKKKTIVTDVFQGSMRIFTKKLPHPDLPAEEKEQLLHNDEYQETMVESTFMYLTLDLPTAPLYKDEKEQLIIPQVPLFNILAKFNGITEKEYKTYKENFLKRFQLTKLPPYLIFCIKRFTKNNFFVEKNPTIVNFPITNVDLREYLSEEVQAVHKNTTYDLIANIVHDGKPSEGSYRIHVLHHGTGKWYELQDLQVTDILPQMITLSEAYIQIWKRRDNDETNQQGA
Method in brief: as §1

[5] = target: T4, USP4 (UniProt Q13107)
T4 sequence (whole entry): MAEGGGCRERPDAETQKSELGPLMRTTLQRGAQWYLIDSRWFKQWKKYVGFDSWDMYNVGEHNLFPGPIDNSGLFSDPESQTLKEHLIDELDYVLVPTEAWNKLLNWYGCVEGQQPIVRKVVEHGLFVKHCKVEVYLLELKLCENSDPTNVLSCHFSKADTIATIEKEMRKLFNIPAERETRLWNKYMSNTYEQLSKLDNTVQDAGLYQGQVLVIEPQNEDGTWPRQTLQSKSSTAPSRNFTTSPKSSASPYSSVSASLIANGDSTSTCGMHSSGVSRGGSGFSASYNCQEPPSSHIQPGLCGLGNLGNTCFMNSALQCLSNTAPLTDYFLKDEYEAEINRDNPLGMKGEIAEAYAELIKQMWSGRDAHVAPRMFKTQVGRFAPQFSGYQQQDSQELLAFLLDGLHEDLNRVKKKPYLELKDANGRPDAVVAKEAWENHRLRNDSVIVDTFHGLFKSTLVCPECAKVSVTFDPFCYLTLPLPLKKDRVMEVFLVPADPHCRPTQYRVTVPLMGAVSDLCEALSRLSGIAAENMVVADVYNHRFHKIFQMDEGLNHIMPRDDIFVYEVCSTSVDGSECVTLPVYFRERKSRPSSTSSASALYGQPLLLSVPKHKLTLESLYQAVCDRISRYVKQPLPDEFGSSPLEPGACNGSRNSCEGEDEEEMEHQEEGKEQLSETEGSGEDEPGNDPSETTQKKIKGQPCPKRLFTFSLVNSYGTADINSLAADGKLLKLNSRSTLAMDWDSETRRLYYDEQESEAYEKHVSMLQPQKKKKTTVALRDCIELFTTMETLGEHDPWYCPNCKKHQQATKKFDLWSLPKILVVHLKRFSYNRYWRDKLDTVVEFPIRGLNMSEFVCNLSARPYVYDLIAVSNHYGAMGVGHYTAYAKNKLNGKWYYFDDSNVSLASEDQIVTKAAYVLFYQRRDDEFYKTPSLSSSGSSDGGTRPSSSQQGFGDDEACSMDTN
Method in brief: as §1

Measured: log2 ratio of Biotin-Ahx-Ub-VS probe labelling

O=C(CCl)NCc1cccc(F)c1
inactive: [1] -0.0351 | [2] -0.312 | [3] 0.0703 | [4] -0.114 | [5] -0.0159
